Activity calls are given as the source filed them. Calls follow the shape of the full dose curve.
Columns and labels:
Test in all cases: Confirmatory Screen for Target Class Profiling of Small Molecule Inhibitors of Methyltransferases (AID 1745852); as to activity change, negative = inhibition: % is scaled to controls: 0 for no effect and ±100 for the full control effect
[1] = target: Catechol O-methyltransferase (Homo sapiens) (UniProt P21964); conditions: MTase-Glo luminescence, SAH detection, recombinant enzyme; measured here: COMT max response; stronger effect = lower value
[2] = target: Guanidinoacetate N-methyltransferase (Homo sapiens) (UniProt Q14353); conditions: MTase-Glo luminescence, SAH detection, recombinant enzyme; activity change, negative = inhibition: at 57.3 µM (top of the series) unless noted; series mostly up to 57.3 µM
[3] = target: Nicotinamide N-methyltransferase (Homo sapiens) (UniProt P40261); conditions: MTase-Glo luminescence, SAH detection, recombinant enzyme; measured here: NNMT max response; stronger effect = lower value
[4] = target: Phenylethanolamine N-methyltransferase (Homo sapiens) (UniProt P11086); conditions: MTase-Glo luminescence, SAH detection, recombinant enzyme; measured here: PNMT max response; stronger effect = lower value
Potency is read from the fitted curve at half-maximal effect.

Chain of Catechol O-methyltransferase (Homo sapiens) (P21964 whole entry, looked up): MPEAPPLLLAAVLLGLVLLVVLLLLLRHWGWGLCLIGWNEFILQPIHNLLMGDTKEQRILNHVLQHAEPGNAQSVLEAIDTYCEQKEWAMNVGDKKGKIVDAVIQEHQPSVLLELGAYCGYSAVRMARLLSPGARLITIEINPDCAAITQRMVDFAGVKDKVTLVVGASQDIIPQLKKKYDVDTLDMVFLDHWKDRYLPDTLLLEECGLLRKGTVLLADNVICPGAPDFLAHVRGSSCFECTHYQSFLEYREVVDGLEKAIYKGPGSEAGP
Chain of Nicotinamide N-methyltransferase (Homo sapiens) (P40261 whole entry, looked up): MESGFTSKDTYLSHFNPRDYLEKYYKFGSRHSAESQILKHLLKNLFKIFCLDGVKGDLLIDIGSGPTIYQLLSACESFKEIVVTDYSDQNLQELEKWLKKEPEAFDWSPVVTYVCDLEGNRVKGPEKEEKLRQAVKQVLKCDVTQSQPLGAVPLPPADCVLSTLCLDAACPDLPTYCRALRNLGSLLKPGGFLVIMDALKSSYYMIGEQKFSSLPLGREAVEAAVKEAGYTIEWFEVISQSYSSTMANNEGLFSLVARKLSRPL
Chain of Phenylethanolamine N-methyltransferase (Homo sapiens) (P11086 whole entry, looked up): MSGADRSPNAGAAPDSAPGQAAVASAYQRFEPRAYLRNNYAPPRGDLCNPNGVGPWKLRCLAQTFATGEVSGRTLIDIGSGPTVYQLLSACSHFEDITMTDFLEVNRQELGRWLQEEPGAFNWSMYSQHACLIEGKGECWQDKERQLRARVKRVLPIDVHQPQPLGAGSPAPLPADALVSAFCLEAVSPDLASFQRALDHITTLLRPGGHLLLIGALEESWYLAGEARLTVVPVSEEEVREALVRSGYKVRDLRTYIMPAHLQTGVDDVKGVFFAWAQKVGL

Row | Compound | activity [1] [%] | activity change, negative = inhibition [2] | activity [3] [%] | activity [4] [%] | Potency [2]
1 | Cc1cccc(N2CCN(C(=O)CCc3nnc4n(CCC(C)C)c(=O)c5ccccc5n34)CC2)c1C | -0.369 | 0% | -48.8 | -4.73 | –
2 | COc1ccc(CCNC(=O)c2ccc3c(=O)nc4c(-c5cccc(F)c5)n[nH]n4c3c2)cc1OC | -16 | – | -27.1 | -14.6 | 10.8 µM (active)
3 | CCCn1c(C)cnc1CC1CCN(C(=O)NCc2ccc(OC)cc2)C1 (stereo not given) | -4.22 | 6.2% | -3.34 | -1.44 | –
4 | CC(C)c1nccn1CCCNC(=O)c1ccc(-c2cccc(F)c2)nc1 | 4.81 | 3.97% | 9.65 | -0.0651 | –
5 | CCCCN(C)C(=O)c1c(C)sc2ccn(CCC)c(=O)c12 | -45.9 | – | -28.7 | -13.5 | 12.1 µM (active)
6 | FC(F)(F)c1cccc(-c2nccn3c(C4CN(Cc5ccc6cn[nH]c6c5)C4)ncc23)c1 | 0.457 | 4.1% | -12.8 | -2.02 | –
7 | COCCCNC(=O)c1cnc2n[nH]c(-c3ccccc3)c2n1 | -62.1 | – | -64.3 | -75.1 | 39.3 µM (active)
8 | O=C1COc2ccc(-c3cccc(O)c3)nc2CN1Cc1ccc(C(F)(F)F)cc1 | -39 | -7.53% [at 85.7 µM] | -22.9 | -51.9 | –
9 | C[C@H]1CN(C(=O)c2nn(C)c3ccccc23)C[C@@H]1c1nc(-c2cccnc2)no1 | 15.6 | 7.54% | -94 | 7.38 | –
10 | O=C(c1ccc(C(F)(F)F)cc1)N1CCCC(C(=O)N2CCC(c3nc4ccncc4[nH]3)CC2)C1 (stereo not given) | 9.15 | 6.72% | -28.9 | 9.23 | –
11 | CCC1CCCCN1CCCNC(=O)Cn1ccc2cc(S(=O)(=O)N3CCCCC3)ccc21 (stereo not given) | 1.17 | 0% | -2.34 | -1.74 | –
12 | O=C(c1cc(-c2ccccc2)n[nH]1)N1CCc2c(nc(-c3ccccc3)[nH]c2=O)C1 | 4.33 | 7.17% | 3.92 | 5.63 | –
13 | Cc1noc2c(NC3CCN(C)CC3)cc(-c3cccs3)nc12 | 7.59 | 13.7% [at 85.7 µM] | 0.3 | -6.76 | –
14 | CN(CCCNC(=O)CCCc1nnc2n3nc(-c4ccccc4)nc3c3ccccc3n12)Cc1ccccc1 | 2.29 | 0% | -6.15 | 3.41 | –
15 | CC(C)CCn1c(=O)c2ccccc2n2c(CCC(=O)N3CCN(c4ccccc4F)CC3)nnc12 | 1.06 | 0% | -60.1 | -4.6 | –
16 | CC1CCN(CCCNC(=O)CCc2nnc3n(Cc4ccc(Cl)cc4)c(=O)c4ccccc4n23)CC1 | -7.96 | -1.55% | -19 | -5.13 | –
17 | Cc1cc(C)c(CNC(=O)c2cc(-c3cnn(C)c3C)cc3c2OCCN3C)c(=O)[nH]1 | -62.4 | – | -51.4 | -75.2 | 39.3 µM (active)
18 | Cc1noc(C)c1-c1cnc(Nc2ccncc2)c2c1CCO2 | 0.912 | 1.39% [at 85.7 µM] | -6.04 | 2.25 | –
19 | COc1ccc(-c2[nH]ncc2CN2CC[C@H]3CC[C@@H](C2)N3)cc1 | 11.4 | 7.93% | 10.4 | 7.25 | –
20 | CC1CCN(CCCNC(=O)C2CCc3sc(C(=O)N4CCCC4)cc3C2)CC1 (stereo not given) | 4.14 | 6.27% | -0.224 | 4.65 | –

Row | Compound | activity [1] [%] | activity change, negative = inhibition [2] | activity [3] [%] | activity [4] [%] | Potency [2]
21 | O=C(CCc1nnc2n(CCc3ccccc3)c(=O)c3ccccc3n12)NCCCN1CCCCC1 | -0.192 | 0% | 0.418 | 0.873 | –
22 | CC1CCCCN1CCCNC(=O)c1cc2c(s1)CN(C1CCCC1)C2 (stereo not given) | 3.35 | 2.38% | 3.93 | 4.11 | –
23 | COc1cccc(NC(=O)Cn2c(=O)oc3cc(S(=O)(=O)N4CC(C)CC(C)C4)ccc32)c1 (stereo not given) | 3.17 | 0% | -1.21 | -70.5 | –
24 | O=C(CCCc1nnc2n3nc(-c4ccccc4)nc3c3ccccc3n12)NCCN1CCCC1 | 3.65 | 0% | -3.84 | 0 | –
25 | CCOC(=O)c1cc2n(n1)CC(C)(C(=O)NCCC(C)C)N(c1ccccc1C)C2=O (stereo not given) | 2.78 | – | 3.85 | 1.34 | inactive
26 | COc1cccc(-c2cccc(C(=O)N3C[C@H](CO)C[C@H](CN(C)C)C3)c2)c1 | 7.14 | 2.08% | 0.542 | 4.94 | –
27 | c1ccc(CCN2CCNc3cc(NCc4cccnc4)ncc3C2)cc1 | 2.5 | 1.95% [at 85.7 µM] | -5.35 | -6.38 | –
28 | CCCC1c2cccn2CCN1C(=O)Nc1ccc(C)cc1Cl (stereo not given) | 0.596 | – | -6.98 | -0.613 | inactive
29 | COCCNc1cc(-c2noc([C@@H]3CCCN3CC(C)C)n2)ccn1 | 3.05 | 1.02% [at 85.7 µM] | -4.35 | 2.32 | –
30 | Cn1c(=O)n(C)c2cc(S(=O)(=O)Nc3cc4c(cc3NCc3ccccc3)n(C)c(=O)n4C)ccc21 | -26 | – | -35.1 | -25.2 | 21.5 µM (active)
31 | CN(CCCNC(=O)Cn1ccc2cc(S(=O)(=O)N3CCCCC3)ccc21)C1CCCCC1 | 1.24 | 0.637% | -1.2 | 0.276 | –
32 | COc1ccc(CNc2cc3c(cn2)CN(Cc2ccccc2)CCN3)cc1OC | 2.46 | 0.935% [at 85.7 µM] | -32.8 | 1.92 | –
33 | COc1ccc(-c2nnc3n(CCc4ccccc4)c(=O)c4ccccc4n23)c(OC)c1 | -4.93 | -5.05% | -9.89 | -5.15 | –
34 | O=C(Cc1ccsc1)Nc1ccc2c(N3CCCC3)ncnc2c1 | 0.696 | 4.54% | 3.05 | -6.83 | –
35 | Cc1c(O)cc(O)c2c(=O)c(O)c(-c3ccc(O)c(O)c3)oc12 | -46.7 | – | -19.4 | -17.7 | 24.1 µM (active)
36 | CC(CNC(=O)c1nnn2c1c(=O)[nH]c1cc(F)ccc12)c1ccccc1 (stereo not given) | -11.1 | – | -18.2 | -15.8 | 0.271 µM (active)
37 | CCc1cc2c(cc3n2CC(C)(C(=O)NC2CCC(C)CC2)N(C(C)CCc2ccco2)C3=O)s1 (stereo not given) | -10.7 | -18.6% | -6.06 | -12.3 | –
38 | O=C(NCCc1ccc(Cl)cc1)c1ccc2c(=O)[nH]c3c(C(=O)NC4CCCC4)sc(=S)n3c2c1 | -38.3 | – | -77.1 | -66.5 | 27.1 µM (active)
39 | CCCN1CCn2c3c(c4cc(OC)ccc42)CCN=C31 | -5.03 | -1.32% | -6.4 | -5.52 | –
40 | Cc1ccc(-c2ccc(N)nc2)c2cccnc12 | -62.1 | 1.37% | -2.78 | 1.29 | –

Row | Compound | activity [1] [%] | activity change, negative = inhibition [2] | activity [3] [%] | activity [4] [%] | Potency [2]
41 | CCCC1c2cccn2CCN1C(=O)Nc1cc(Cl)c(OC)cc1OC (stereo not given) | -9.49 | -6.89% | -17.5 | -8.84 | –
42 | Cc1ccc(Cn2c(=O)c3ccccc3n3c(CCC(=O)NCCN4CCCC4)nnc23)cc1 | -6.32 | -1.98% | -16.1 | -2.34 | –
43 | CC1CCN(CCCNC(=O)CCc2nnc3n(Cc4ccccc4Cl)c(=O)c4ccccc4n23)CC1 | -11.4 | -3.45% | -14.4 | -7.41 | –
44 | COc1ccc(OC)c2c1cc1n2CC(C)(C(=O)NC2CCCCC2)N(Cc2ccccn2)C1=O (stereo not given) | -7.35 | -3.03% | -22.4 | -6.38 | –
45 | CCCC1c2cccn2CCN1C(=O)Nc1ccc(F)cc1F (stereo not given) | -4.42 | 1.31% | -4.75 | -3.85 | –
46 | Cn1ccc2c(C(=O)NCCc3cnc[nH]3)nc(-c3ccc(N4CCOCC4)cc3)cc21 | -6.99 | -0.183% [at 85.7 µM] | 2.75 | -6.64 | –
47 | Cc1ccc(C(=O)O)c2c1N[C@@H](c1ccc(Cl)cc1)[C@H]1CC=C[C@@H]21 | 2.12 | 0.676% | 0.978 | 2.78 | –
48 | CNC(=O)NCCc1ncc(C)n1C1CCCCCCC1 | 1.76 | 2.65% | -4.6 | -0.137 | –
49 | O=C1c2ccccc2C(=O)c2cc(S(=O)(=O)Nc3ccc(Br)cc3)ccc21 | 0.0189 | -0.0818% | -13.8 | -18.5 | –
50 | COc1ccc2nc([C@H]3CCN(C4CCCCC4)C3)[nH]c2c1 | -5.45 | 4.16% [at 85.7 µM] | -3.99 | -4.21 | –
51 | O=C(CCC[C@@H]1[C@H]2CCCN3CCC[C@@H](CN1Cc1ccccc1)[C@@H]23)Nc1cccnc1 | -3.16 | -5.99% | -11.8 | -2.62 | –
52 | O=C(c1ccc(C2CCCNC2)cc1)N1CCN(c2ccncc2)CC1 (stereo not given) | 3.41 | 2.03% | -3.55 | 3.06 | –
53 | COc1ccc(-c2n[nH]n3c2nc(=O)c2ccc(C(=O)NCc4ccc(OC)c(OC)c4)cc23)cc1 | -3.17 | 0.217% | 0.962 | 0.793 | –
54 | CCOC(=O)c1cccc(Nc2cc(C)nc3ccc(C)cc23)c1 | -4.58 | 0% | -21.8 | -4.31 | –
55 | O=c1c2ccccc2n2c(-c3ccc(F)c(F)c3)nnc2n1Cc1ccccc1Cl | -2.11 | 0% | -2.95 | -3.63 | –
56 | CC(C)c1nccn1CCCNC(=O)c1ccc(N2CCCC(CO)C2)nc1 (stereo not given) | 2.58 | 1.26% | 6.68 | 5.49 | –
57 | CCCS(=O)(=O)N1CCCC(Cn2c(C)nc3cccnc32)C1 (stereo not given) | 1.15 | 2.96% | 7.76 | 4.99 | –
58 | COc1ccc(OCc2cc(C(=O)NC(CO)C(C)C)no2)c2ccccc12 (stereo not given) | 3.87 | 1.38% | 5.13 | 0.331 | –
59 | Cc1cnc(CCNC(=O)c2cccs2)n1C1CCC1 | 0.518 | 3.29% | 8.96 | 6.31 | –
60 | COc1ccc(CCNC(=O)c2ccc3c(=O)[nH]c4c(C(=O)NCC5CCCO5)sc(=S)n4c3c2)cc1OC (stereo not given) | -41.4 | – | -23.3 | -16.5 | 27.1 µM (active)

Source: PubChem BioAssay (NCATS)
